Experimental data from the supplement of paper PMC11732987, “Enantioselective OTUD7B fragment discovery through chemoproteomics screening and high-throughput optimisation” (Communications Chemistry, 2025).

Columns and labels:
Experiment in all cases: log2 ratio of Biotin-Ahx-Ub-VS probe labelling (fragment/DMSO); higher = less target engagement (more negative = stronger competition), active = hit call of the paper (q ≤ 0.05, log2 ratio ≤ -1)
Conditions in all cases: compound concentration: 200 uM; treatment time: 3 h
ALG13 = molecular target: T1, ALG13 (UniProt Q9NP73)
T1 sequence (whole entry): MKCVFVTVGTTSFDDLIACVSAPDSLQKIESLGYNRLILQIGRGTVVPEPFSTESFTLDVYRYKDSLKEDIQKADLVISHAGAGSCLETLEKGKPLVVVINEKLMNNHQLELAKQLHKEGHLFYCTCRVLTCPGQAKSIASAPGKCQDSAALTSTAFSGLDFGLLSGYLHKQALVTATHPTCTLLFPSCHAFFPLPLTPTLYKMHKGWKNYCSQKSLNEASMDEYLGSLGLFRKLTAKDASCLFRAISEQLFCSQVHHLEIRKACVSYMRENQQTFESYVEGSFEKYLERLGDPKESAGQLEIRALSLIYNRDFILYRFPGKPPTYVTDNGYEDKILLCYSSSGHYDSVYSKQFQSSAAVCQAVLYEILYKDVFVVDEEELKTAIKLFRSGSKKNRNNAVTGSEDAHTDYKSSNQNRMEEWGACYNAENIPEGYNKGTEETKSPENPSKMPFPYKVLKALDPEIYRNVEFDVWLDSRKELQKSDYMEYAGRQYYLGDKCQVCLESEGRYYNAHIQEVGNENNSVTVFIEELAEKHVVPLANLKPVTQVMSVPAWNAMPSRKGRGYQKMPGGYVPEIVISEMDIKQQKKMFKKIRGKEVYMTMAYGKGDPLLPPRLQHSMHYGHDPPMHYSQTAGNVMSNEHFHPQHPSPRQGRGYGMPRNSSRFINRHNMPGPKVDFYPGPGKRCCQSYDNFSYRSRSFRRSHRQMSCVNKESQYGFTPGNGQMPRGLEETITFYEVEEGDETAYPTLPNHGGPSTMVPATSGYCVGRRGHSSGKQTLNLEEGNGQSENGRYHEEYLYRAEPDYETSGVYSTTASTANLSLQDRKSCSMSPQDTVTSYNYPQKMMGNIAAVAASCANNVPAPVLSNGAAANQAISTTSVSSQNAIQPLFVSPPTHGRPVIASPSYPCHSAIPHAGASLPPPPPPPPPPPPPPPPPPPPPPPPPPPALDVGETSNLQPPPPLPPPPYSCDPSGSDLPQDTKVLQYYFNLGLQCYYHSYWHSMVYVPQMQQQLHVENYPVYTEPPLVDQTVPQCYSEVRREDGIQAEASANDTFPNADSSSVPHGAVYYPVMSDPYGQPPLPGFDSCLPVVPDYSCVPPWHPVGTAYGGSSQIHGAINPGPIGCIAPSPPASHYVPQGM
In short: (§1)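 Each value is an average log2 ratio of fragment to vehicle, tested by unpaired t-test. The underlying Spectronaut label-free quantities were global-median-normalised, and only proteins with ≥2 unique peptides were included. Triplicate HEK293T lysate samples (495 µg) were exposed to fragment at 200 µM or vehicle for 3 h, then to Biotin-Ahx-Ub-VS at 0.5 µM final for 1 h, before NeutrAvidin enrichment of labelled DUBs, LysC and trypsin digestion, and diaPASEF LC-MS/MS.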

ATXN3 = ATXN3 (UniProt P54252)
In short: as §1

BAP1 = molecular target: T2, BAP1 (UniProt Q92560)
T2 sequence (whole entry): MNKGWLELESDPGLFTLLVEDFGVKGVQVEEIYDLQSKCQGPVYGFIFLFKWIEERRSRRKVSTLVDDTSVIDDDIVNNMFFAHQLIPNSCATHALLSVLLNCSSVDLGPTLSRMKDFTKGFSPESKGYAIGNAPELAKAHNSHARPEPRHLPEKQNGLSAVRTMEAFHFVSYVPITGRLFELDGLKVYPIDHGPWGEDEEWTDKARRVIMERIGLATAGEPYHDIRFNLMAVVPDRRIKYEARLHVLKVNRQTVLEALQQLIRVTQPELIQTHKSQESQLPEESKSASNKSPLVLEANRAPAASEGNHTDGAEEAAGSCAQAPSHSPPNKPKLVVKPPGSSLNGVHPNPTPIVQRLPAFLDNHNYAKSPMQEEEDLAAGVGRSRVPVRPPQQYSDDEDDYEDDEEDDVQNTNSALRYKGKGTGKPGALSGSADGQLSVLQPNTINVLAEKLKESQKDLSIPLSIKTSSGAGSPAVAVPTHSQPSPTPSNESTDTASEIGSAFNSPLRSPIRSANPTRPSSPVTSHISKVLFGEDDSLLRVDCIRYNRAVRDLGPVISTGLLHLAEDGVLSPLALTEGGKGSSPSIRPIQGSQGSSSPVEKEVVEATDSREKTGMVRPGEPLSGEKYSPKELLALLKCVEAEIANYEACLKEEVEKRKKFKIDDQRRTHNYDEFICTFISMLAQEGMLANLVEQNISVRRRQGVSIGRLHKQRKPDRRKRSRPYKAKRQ
In short: as §1

EIF3F = EIF3F (UniProt O00303)
In short: as §1

EIF3H = EIF3H (UniProt O15372)
In short: as §1

FAM105A = molecular target: T3, FAM105A (UniProt Q9NUU6)
T3 sequence (whole entry): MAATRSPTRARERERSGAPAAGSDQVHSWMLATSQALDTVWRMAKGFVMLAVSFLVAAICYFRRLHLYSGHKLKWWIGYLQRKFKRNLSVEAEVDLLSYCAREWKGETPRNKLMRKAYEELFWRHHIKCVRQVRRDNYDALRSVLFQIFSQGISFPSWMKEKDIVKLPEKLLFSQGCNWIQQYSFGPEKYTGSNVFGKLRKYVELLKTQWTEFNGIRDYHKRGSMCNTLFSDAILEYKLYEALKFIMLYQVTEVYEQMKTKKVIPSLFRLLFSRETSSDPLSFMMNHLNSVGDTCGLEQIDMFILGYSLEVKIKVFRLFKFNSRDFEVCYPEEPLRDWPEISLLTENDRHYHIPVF
In short: as §1

OTUB1 = OTUB1 (UniProt Q96FW1)
In short: as §1

OTUD4 = molecular target: T4, OTUD4 (UniProt Q01804)
T4 sequence (whole entry): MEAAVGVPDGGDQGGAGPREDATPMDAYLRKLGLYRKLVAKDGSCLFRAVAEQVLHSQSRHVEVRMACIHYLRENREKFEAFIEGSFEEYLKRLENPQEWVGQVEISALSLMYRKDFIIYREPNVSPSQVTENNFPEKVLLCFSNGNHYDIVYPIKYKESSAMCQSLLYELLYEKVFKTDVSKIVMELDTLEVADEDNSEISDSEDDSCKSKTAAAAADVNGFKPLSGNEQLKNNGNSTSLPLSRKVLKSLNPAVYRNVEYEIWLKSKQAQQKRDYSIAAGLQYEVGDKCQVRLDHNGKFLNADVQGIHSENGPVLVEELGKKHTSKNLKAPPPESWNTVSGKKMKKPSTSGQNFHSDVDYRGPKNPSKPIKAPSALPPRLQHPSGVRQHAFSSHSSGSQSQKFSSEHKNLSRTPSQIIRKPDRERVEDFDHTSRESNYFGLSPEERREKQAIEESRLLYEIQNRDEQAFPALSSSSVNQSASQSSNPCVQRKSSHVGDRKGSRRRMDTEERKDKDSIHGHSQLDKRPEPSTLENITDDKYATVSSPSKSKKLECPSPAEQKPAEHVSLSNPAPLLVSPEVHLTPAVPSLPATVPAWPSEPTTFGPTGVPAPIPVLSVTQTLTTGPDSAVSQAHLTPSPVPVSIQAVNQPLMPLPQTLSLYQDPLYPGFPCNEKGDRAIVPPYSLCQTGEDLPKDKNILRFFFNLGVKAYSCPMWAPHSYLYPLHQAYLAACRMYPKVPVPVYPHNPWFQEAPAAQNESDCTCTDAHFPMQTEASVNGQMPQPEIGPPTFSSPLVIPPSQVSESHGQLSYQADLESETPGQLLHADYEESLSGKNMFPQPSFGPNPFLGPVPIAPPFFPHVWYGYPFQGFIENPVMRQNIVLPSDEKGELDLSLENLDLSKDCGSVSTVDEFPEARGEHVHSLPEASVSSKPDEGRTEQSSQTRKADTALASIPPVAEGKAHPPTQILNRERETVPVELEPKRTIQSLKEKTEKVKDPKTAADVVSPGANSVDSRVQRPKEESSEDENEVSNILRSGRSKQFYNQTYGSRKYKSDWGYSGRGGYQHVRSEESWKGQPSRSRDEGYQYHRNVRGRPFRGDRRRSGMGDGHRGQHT
In short: as §1

OTUD5 = molecular target: T5, OTUD5 (UniProt Q96G74)
T5 sequence (whole entry): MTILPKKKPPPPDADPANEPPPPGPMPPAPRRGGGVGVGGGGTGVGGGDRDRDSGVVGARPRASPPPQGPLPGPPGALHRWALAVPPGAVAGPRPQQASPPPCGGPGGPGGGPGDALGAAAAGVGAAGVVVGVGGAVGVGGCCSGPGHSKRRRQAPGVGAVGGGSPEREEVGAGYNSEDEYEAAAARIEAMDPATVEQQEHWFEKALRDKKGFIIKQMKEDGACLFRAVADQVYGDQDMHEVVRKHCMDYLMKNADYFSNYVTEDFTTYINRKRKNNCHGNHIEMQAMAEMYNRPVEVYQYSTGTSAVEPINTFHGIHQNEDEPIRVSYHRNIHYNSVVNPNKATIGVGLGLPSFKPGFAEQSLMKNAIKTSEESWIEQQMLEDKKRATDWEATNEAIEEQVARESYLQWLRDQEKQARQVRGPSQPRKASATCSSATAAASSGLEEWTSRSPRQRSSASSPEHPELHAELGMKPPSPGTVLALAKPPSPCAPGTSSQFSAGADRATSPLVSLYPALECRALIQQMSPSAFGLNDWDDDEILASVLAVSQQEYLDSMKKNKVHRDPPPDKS
In short: as §1

Measured: log2 ratio of Biotin-Ahx-Ub-VS probe labelling

Chain of OTUB1 (Q96FW1 whole entry): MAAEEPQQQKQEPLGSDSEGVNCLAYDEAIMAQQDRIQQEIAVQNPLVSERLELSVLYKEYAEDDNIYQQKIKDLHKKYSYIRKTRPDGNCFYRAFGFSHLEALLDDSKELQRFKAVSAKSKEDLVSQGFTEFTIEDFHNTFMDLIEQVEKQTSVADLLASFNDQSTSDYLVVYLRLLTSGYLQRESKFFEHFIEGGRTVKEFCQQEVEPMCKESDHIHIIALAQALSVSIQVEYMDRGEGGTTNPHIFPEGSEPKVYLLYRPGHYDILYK
Chain of EIF3H (O15372 whole entry): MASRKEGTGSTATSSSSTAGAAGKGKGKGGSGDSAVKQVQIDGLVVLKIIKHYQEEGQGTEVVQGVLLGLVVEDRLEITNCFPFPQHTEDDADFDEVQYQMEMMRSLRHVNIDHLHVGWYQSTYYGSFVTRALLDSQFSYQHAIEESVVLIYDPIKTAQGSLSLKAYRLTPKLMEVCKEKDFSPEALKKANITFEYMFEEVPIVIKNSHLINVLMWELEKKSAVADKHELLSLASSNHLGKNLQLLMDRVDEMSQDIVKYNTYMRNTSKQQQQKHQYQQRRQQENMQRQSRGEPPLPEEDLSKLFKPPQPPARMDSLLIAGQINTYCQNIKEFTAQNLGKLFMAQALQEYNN
Chain of ATXN3 (P54252 whole entry): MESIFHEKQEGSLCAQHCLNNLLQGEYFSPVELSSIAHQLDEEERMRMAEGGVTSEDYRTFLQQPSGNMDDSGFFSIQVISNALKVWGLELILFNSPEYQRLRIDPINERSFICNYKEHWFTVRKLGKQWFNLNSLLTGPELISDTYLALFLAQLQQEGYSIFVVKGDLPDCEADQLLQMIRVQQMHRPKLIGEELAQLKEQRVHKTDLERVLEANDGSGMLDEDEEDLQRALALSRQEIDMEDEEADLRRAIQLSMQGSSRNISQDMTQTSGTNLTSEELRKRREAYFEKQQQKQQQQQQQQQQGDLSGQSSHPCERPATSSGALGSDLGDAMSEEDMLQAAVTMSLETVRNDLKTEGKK
Chain of EIF3F (O00303 whole entry): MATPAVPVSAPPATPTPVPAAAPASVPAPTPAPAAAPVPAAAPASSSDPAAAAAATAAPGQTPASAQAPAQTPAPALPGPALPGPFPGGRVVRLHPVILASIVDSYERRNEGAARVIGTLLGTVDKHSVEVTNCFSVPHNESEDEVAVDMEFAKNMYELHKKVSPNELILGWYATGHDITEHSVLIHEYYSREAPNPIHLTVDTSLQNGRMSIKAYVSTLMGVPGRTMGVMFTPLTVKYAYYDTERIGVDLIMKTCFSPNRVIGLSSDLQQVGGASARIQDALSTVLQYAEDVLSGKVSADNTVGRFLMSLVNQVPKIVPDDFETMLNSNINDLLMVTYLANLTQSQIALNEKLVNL

C#Cc1cccc(NC(=O)CCl)c1
active: BAP1 -3.08
inactive: ALG13 -0.0771 | ATXN3 -0.239 | EIF3F -0.206 | EIF3H 0.0977 | FAM105A 0.233 | OTUB1 -0.135 | OTUD4 -0.211 | OTUD5 -0.288
